From publication PMC4336329 (PLoS ONE, 2015)
Among all 310,000 compounds or so, about 14,000 (4.5%) showed an effect of 50% or more. Effects have a minus sign here. This excerpt belongs to a sample that is enriched for strong results.

Target: human ether-à-go-go-related gene (hERG) potassium channel (human, UniProt Q12809)
Test: primary screen, population patch clamp on CHO cells stably expressing hERG; higher = less effect of the substance
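Also: peak tail current of the secondary pulse compared with the same well before compound.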

Sequence of human ether-à-go-go-related gene (hERG) potassium channel (Q12809 whole entry, looked up): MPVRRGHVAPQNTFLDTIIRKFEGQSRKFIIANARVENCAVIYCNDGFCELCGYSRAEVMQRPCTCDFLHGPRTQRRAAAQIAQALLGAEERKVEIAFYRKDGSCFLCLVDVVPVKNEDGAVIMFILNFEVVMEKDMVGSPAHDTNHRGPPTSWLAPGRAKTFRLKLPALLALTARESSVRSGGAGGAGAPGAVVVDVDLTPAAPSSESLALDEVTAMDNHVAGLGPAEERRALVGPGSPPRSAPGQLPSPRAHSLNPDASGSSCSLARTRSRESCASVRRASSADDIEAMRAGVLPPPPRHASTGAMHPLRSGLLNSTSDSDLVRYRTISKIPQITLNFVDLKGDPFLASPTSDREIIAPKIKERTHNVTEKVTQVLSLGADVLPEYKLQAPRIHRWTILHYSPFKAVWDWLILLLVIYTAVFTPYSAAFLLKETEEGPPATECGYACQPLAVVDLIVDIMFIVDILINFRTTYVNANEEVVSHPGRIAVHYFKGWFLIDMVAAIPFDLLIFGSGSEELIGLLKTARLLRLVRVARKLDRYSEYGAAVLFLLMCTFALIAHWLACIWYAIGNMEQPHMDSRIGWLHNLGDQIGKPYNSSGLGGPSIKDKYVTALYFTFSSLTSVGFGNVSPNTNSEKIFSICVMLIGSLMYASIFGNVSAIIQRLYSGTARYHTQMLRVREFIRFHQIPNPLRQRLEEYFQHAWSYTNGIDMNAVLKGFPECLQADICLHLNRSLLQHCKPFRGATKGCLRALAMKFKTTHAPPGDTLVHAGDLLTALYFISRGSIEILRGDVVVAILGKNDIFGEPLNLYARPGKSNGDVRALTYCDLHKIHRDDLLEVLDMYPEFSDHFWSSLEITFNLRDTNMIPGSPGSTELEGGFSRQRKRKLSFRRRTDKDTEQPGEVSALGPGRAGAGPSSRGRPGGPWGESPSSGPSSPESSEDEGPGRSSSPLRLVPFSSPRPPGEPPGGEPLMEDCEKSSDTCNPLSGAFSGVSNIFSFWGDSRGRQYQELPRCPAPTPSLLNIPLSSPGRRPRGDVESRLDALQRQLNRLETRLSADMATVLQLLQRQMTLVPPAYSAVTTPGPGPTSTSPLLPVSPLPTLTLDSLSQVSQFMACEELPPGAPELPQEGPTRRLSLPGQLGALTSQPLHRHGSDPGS

Row | Structure (SMILES) | hERG current change (%, negative = inhibition) at 10uM
1 | CCN(CC)C(=O)Cn1cc(S(=O)(=O)CC(=O)Nc2ccc(C(N)=O)cc2)c2ccccc21 | 18.2%
2 | Cc1ccc(NC(=O)CCS(=O)(=O)c2cccc3nonc23)c(Br)c1 | 6.97%
3 | CCCCN(C(=O)c1cccc(S(=O)(=O)N2CCCCC2)c1)C1CCS(=O)(=O)C1 (stereo not drawn) | -52.1%
4 | COc1cccc(NC(=S)NC2CC3CCCC(C2)N3C2CCCC2)c1 (stereo not drawn) | -33.6%
5 | CCc1cc2c(CN3CCN(CCO)CC3)cc(=O)oc2cc1O | 15.6%
6 | OCCN1CCN(c2nnc(-c3ccccc3)c3ccccc23)CC1 | -23.5%
7 | COCCN(Cc1cc2cc3c(cc2nc1Cl)OCO3)C(=O)Nc1ccc(OC)cc1 | 14.7%
8 | CCOC(=O)C1(Cc2ccccc2C)CCCN(Cc2ccc(NC(C)=O)cc2)C1 (stereo not drawn) | 11.5%
9 | COc1ccc(CCN(C)C2CCCN(S(=O)(=O)c3ccc(C)cc3)C2)cc1OC (stereo not drawn) | -78%
10 | CCOc1ccccc1C1CC(=O)Nc2cc(OC)c(OC)cc21 (stereo not drawn) | 13.2%
11 | c1ccc(CCn2c(SCc3ccccc3)nnc2-c2ccncc2)cc1 | -41.4%
12 | COc1ccc(NC(=O)c2ccc(CN3CCN(c4ccccc4)CC3)cc2)cc1 | -9.47%
13 | CCOCCOc1nc2c(c(=O)n(C)c(=O)n2C)n1CCc1ccccc1 | 0.435%
14 | CCOc1ncccc1C(=O)Nc1ccc(S(=O)(=O)Nc2nc(C)cc(C)n2)cc1 | 2.16%
15 | CCOC(=O)C1(Cc2cccc(OC)c2)CCN(Cc2cccn2-c2nccs2)CC1 | -72%
16 | O=C(NC1CCS(=O)(=O)C1)/C(=C/c1ccc(Cl)cc1)NC(=O)c1ccccc1 (stereo not drawn) | -55%
17 | Cn1c(=O)c2c(-c3ccccc3)n(CCCN3CCOCC3)cc2n(C)c1=O | 16.1%
18 | O=C(c1ccc(F)cc1)C1CCN(C(=O)c2ccccc2)CC1 | -9.13%
19 | CCN(CC(=O)NCc1ccc(F)cc1)C(=O)CN1CCN(c2ccc(OC)cc2)CC1.O=C(O)C(=O)O | -61.9%
20 | O=C(c1cnccn1)N1CCc2c([nH]c3ccccc23)C1c1cccc(Cl)c1 (stereo not drawn) | -33.6%
21 | O=C(NCc1ccc(F)cc1Cl)C1CCN(S(=O)(=O)N2CCC3(CC2)OCCO3)CC1 | -13.9%
22 | COc1cc(CC(NC(C)=O)C(=O)NC2CCN(S(=O)(=O)c3ccc(NC(C)=O)cc3)CC2)cc(OC)c1 (stereo not drawn) | 21.7%

Row | Structure (SMILES) | hERG current change (%, negative = inhibition) at 10uM
23 | O=C(c1cccs1)N1CCN(c2ccc(Cl)cc2)CC1 | -13.4%
24 | CCN(CC)C(=O)CSc1nnnn1-c1ccc(F)c(Cl)c1 | -3.28%
25 | O=C(COc1ccc([N+](=O)[O-])cc1)NCc1cccnc1 | -33.4%
26 | CCN(CC)CCN(C(=O)c1ccc2c(c1)CCCC2)c1nc2ccc(F)cc2s1.Cl | -1.94%
27 | Cc1ccc(/C=C2\SC(=S)N(CCC(=O)NNC(=O)c3cccnc3)C2=O)cc1 | 1.06%
28 | CCCn1c(N2CCN(C(=O)Nc3ccc(Cl)cc3)CC2)nc2ccccc21 | -16.8%
29 | CCOc1ncccc1C(=O)OCC(=O)c1ccc(C)c(C)c1 | -20.2%
30 | CN(C)CCN(C(=O)c1ccc2ccccc2c1)c1nc2c(F)cc(F)cc2s1.Cl | 3.41%
31 | CCN(CC)S(=O)(=O)c1cccc(-c2nnc(SCc3nnc(-c4ccccc4)o3)n2C)c1 | -67.4%
32 | CC1=N/C(=C/c2cc(Br)cc(Br)c2O)C(=O)O1 | 17%
33 | CCCOc1ccc(C2c3c(oc4ccccc4c3=O)C(=O)N2CCCN2CCOCC2)cc1 (stereo not drawn) | -6.76%
34 | COC(=O)c1cc(Br)c(=O)n(-c2nccs2)c1 | -5.98%
35 | CCCc1cc(=O)oc2cc(OCC(=O)NC3CCN(Cc4ccccc4)CC3)ccc12 | -60.2%
36 | Cc1ccc(-c2ccc(CCC(=O)O)o2)cc1 | 14.5%
37 | C=CCn1cc(C=C2C(=O)N(C)C(=O)N(C)C2=O)c2ccccc21 | 23.9%
38 | Cc1ccc(C(=O)Nc2cccc(S(=O)(=O)N3CCOCC3)c2)cc1[N+](=O)[O-] | 24.5%
39 | CCn1c(COc2ccccc2OC)nnc1SCC#N | -3.43%
40 | O=C(CSc1nnc(-c2ccco2)o1)NCC(=O)c1ccccc1 | -4.72%
41 | CCN(CC)c1ccc(NC(=O)Cn2cc3c(n2)CCC(C)C3)c(C)c1 (stereo not drawn) | -3.35%
42 | COc1ccc(-c2c(-c3cc(OC)cc(OC)c3)n(C)c3ccc(-c4cccc5[nH]ccc45)cc23)cc1 | 16.7%
43 | O=C(CCc1nnc2n(Cc3ccc(Cl)cc3)c(=O)c3ccccc3n12)NCCCN1CCOCC1 | -59.9%
44 | COc1ccccc1NC(=O)c1ccccc1-c1nc(-c2ccccc2OC)no1 | -57.7%

Row | Structure (SMILES) | hERG current change (%, negative = inhibition) at 10uM
45 | CC1CN(C(C)C)C(C)CC1OC(=O)c1ccccc1 (stereo not drawn) | 15.7%
46 | O=C(CN1C(=O)CSc2ccccc21)NC1CCCC1 | 0.766%
47 | COc1ncnc(-c2ccccc2)c1-c1ccccc1 | 1.86%
48 | COc1cccc(C(=O)NC2CCN(CC(=O)Nc3ccccc3Cl)CC2)c1 | -55.4%
49 | Cc1ccc(C)c(S(=O)(=O)N2CCCOC2CNC(=O)C(=O)NCCCN2CCOCC2)c1 (stereo not drawn) | 0.752%
50 | Clc1ccc2c(N3CCNCC3)ccnc2c1 | -41.9%
51 | O=C(Nc1ccccc1F)Nc1cc(S(=O)(=O)N2CCOCC2)ccc1N1CCCC1 | -19%
52 | COCCCn1c(SCC(=O)Nc2ccc(C)cc2)nc2ccccc2c1=O | -2.1%
53 | COc1ccc(CCNC(=O)CSCC(=O)Nc2ccccc2)cc1OC | 17.8%
54 | Cc1ccc(NC(=O)C2Cc3ccccc3C(=O)O2)cc1 (stereo not drawn) | 13%
55 | Cc1cccc(N2CCN(C(=O)c3cc(S(=O)(=O)N4CCCC4)cn3C)CC2)c1C | -38%
56 | COc1ccc(/C=C/c2nc3sc4c(c3c(=O)o2)CCC4)cc1 | 4.28%
57 | COc1cccc(-n2c(COc3ccccc3C)nnc2SCC(=O)O)c1 | 1.56%
58 | CCN1CCCC1CNC(=O)c1cc2c(-c3ccc(Cl)cc3)nn(C)c2s1 (stereo not drawn) | -62.4%
59 | CCCCCN(C(=O)CCC(=O)OCC(=O)N(C)Cc1ccc(C)cc1)c1c(N)n(CCCC)c(=O)[nH]c1=O | 1.93%
60 | COCc1c(C(=O)N2CCN(CCOc3ccccc3)CC2)oc2ccccc12 | -63.5%
61 | NC(=O)CNC(=O)C1CCN(S(=O)(=O)c2ccc(-n3cnnn3)cc2)CC1 | -41.4%
62 | COc1ccccc1NC(=O)C(C)Sc1nc2ccccc2c(=O)n1CC1CCCO1 (stereo not drawn) | -37.2%
63 | O=C(COc1ccc([N+](=O)[O-])cc1)N(C1CCCCC1)C1CCS(=O)(=O)C1 (stereo not drawn) | -37%
64 | Cc1c(Cc2ccccc2)c(=O)oc2cc(OCC(=O)N3CCC(C(=O)O)CC3)ccc12 | 6.24%
65 | COc1cc(CN2CCN(Cc3ccc([N+](=O)[O-])cc3)CC2)c([N+](=O)[O-])cc1OC.O=C(O)C(=O)O | -68.2%
66 | COCc1nnc(NC(=O)c2cccc(NC(=O)c3ccccc3)c2)s1 | -8.59%

Row | Structure (SMILES) | hERG current change (%, negative = inhibition) at 10uM
67 | C#Cc1ccc([C@@H]2C=C(C(=O)N3CCN(Cc4ccccc4)CC3)O[C@H](OCCCCO)C2)cc1 | -56%
68 | CCOC(=O)c1nc(C)nc(Sc2n[nH]c(-c3cc(C(F)(F)F)cc(C(F)(F)F)c3)n2)c1C | -19.5%
69 | CC(=O)Nc1ccc2c(c1)nc(CCN1CCOCC1)n2C | 10.4%
70 | O=C(CNC(=O)c1ccco1)OCC(=O)c1ccc([N+](=O)[O-])cc1 | 11.9%
71 | CCOc1cccc(-c2cc(=O)[nH][nH]2)c1 | 1.58%
72 | CCOC(=O)c1cc2c(=O)n3ccccc3nc2n(C(C)C)c1=NC(=O)c1c(-c2c(F)cccc2Cl)noc1C | 2.48%
73 | CCc1nc(N2CCN(C(=S)NCCCOC)CC2)c2c3c(sc2n1)CCCC3 | -9.32%
74 | Cc1c(C(=O)N(C)C)sc2nc(-c3ccccn3)[nH]c(=O)c12 | -2.71%
75 | Cc1cc(NC(=O)c2ccc(N3C(=O)C4C5C=CC(C5)C4C3=O)cc2)no1 (stereo not drawn) | 8.53%
76 | O=C(O)c1cc(S(=O)(=O)NCc2ccco2)c(Cl)cc1Cl | 14.9%
77 | O=C1Nc2ccc(Br)cc2C1(O)Cc1ccncc1 (stereo not drawn) | -2.45%
78 | CSc1ccccc1NC(=O)COc1ccccc1C | 6.39%
79 | CCC(=O)c1ccccc1OCCN1CCN(CC)CC1.O=C(O)C(=O)O | -13.7%
80 | COc1ccc(CNC(=O)C2CCN(S(=O)(=O)c3ccc4c(c3)NC(=O)CO4)CC2)cc1 | 16.7%
81 | O=C(NC1CCCc2c1cnn2-c1cc(F)cc(F)c1)c1ccccn1 (stereo not drawn) | -52.4%
82 | CC1CCCN(C(=O)c2ccc([N+](=O)[O-])o2)C1 (stereo not drawn) | 21.6%
83 | O=[N+]([O-])c1ccc(C(=S)N2CCN(Cc3ccccc3)CC2)cc1 | -57.6%
84 | CCOc1cc(CN2CCN(Cc3ccc(C)o3)C(CCO)C2)ccc1OC (stereo not drawn) | -3.33%
85 | CC1CCCC(C)N1CCCNC(=O)c1ccc2c(c1)NC(=O)c1ccccc1S2 (stereo not drawn) | 4.54%
86 | Cc1c(-c2ccccc2)nc2ccccc2c1C(=O)Oc1ccc([N+](=O)[O-])cc1 | -21.6%
87 | Cc1c(CC(=O)NCCCO)c(=O)oc2cc3c(cc12)CCC(C)(C)O3 | 17.6%
